Results filed as inconclusive are left out. Entries that show only a call come without a potency. The source made the active and inactive calls. The call rests on the fitted dose curve; in most records, active means well fitted inhibition curve with a large enough effect; inconclusive means small, poorly fitted or top-dose-only effect, or effect the other way; inactive means flat fitted curve, though single readings scatter.
Each molecule was assayed against D(1A) dopamine receptor (Homo sapiens) (UniProt P21728) (assay: HTS Assay for Allosteric Agonists of the Human D1 Dopamine Receptor: Primary Screen for Antagonists (AID 488983; further: nearly all actives have a fitted effect of over 65% in size)). Conditions: D1 receptor cell assay, antagonist mode, qHTS titration; series mostly up to 41.8 µM.
Chain of D(1A) dopamine receptor (Homo sapiens) (P21728 whole entry, looked up): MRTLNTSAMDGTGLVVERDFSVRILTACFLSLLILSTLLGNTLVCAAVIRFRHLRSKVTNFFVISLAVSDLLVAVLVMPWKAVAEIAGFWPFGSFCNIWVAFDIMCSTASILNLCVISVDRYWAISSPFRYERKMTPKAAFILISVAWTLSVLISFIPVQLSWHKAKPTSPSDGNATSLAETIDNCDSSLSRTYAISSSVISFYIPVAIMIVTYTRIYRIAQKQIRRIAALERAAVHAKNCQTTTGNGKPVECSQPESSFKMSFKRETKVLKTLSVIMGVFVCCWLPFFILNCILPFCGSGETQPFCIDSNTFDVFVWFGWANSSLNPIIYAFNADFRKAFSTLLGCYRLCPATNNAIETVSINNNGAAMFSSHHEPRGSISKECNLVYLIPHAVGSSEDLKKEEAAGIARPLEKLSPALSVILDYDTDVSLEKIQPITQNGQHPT
Excerpt: Dopamine receptors (DARs) are involved in the etiology and/or therapy of a number of neuropsychiatric and endocrine disorders. For instance, all receptor-based antiparkinsonian drugs work via stimulating the […] DAR subtype whereas all FDA-approved antipsychotic agents are antagonists of this receptor. […] There are three different types of allosteric modulators that we are seeking, two of which will stimulate or augment receptor signaling, allosteric agonists and potentiators, while the third, allosteric antagonists, will attenuate receptor signaling. The present primary screening assay measures compound agonism by tracking calcium flux in a […], inducible Hek293 Trex D1 cell line.
Freshly passaged cells are plated in 1536 well black, clear bottom plates at a density of 4000 cells/well in 3 ul of complete media containing 1x tetracycline inducer. After an overnight incubation at 30 C in 5% CO2, cells are loaded with 2 ul of the no wash Calcium Assay Kit (ABD Bioquest) and incubated at room temperature for 30 to 90 minutes. A 10 cycle (1 second/cycle) baseline measurement is taken and then the FDSS online 1536 pintool delivers 23 nl of compound library (as well as dopamine controls) to the plate. The plate is measured for kinetically at 1 cycle/sec for 180 seconds and is considered to be the agonist portion of the assay (eg, compounds which activate a positive calcium response during this portion are flagged as potential agonists). Following the 180 second read, 1 ul of an EC80 of dopamine is delivered by an onboard pipette head. Measurements are taken kinetically for an additional 180 seconds.
Potency means the concentration at half of the fitted maximal effect.

Question: `Clc1ccc(C(c2ccc(Cl)cc2)n2cc[n+](CC(OCc3ccc(Cl)cc3Cl)c3ccc(Cl)cc3Cl)c2)cc1` (centres undefined) was tested. Which Potency did it give?
Answer: The Potency was “inactive”.

Question: `CCN(CC)C(=O)c1ccc(O)c(OC)c1` was tested. Which Potency did it give?
Answer: The Potency was “inactive”.

Question: How did the Potency turn out when `O=C1NCC2(CCN(CCc3ccccc3)CC2)O1` was run?
Answer: The Potency was “inactive”.

Question: For `Clc1ccc(Cn2c(CN3CCCC3)nc3ccccc32)cc1`, which Potency is on record?
Answer: The Potency was “inactive”.

Question: With `CC(=O)CCCCn1c(=O)c2c(ncn2C)n(C)c1=O` as the molecule, how does the Potency read?
Answer: The Potency was “inactive”.

Question: How did the Potency turn out when `CCN(CC)CCOC(=O)c1ccc(N)cc1` was run?
Answer: The Potency was “inactive”.

Question: With `O=C(O)CCc1nc(-c2ccccc2)c(-c2ccccc2)o1` as the molecule, how does the Potency read?
Answer: The Potency was “inactive”.

Question: For `CCCNC(=O)NS(=O)(=O)c1ccc(Cl)cc1`, which Potency is on record?
Answer: The Potency was “inactive”.

Question: For `CCCCCN(C)CCC(O)(P(=O)(O)O)P(=O)(O)O`, which Potency is on record?
Answer: The Potency was “inactive”.

Question: `CC(=O)c1ccc(S(=O)(=O)NC(=O)NC2CCCCC2)cc1` was tested. Which Potency did it give?
Answer: The Potency was “inactive”.

Question: With `O=C(NCCN1CCOCC1)c1ccc(Cl)cc1` as the molecule, how does the Potency read?
Answer: Its Potency is “inactive”.

Question: `COC(=O)[C@@H]1[C@H]2C[C@H]3c4[nH]c5ccccc5c4CCN3C[C@@H]2CC[C@@H]1O` was tested. Which Potency did it give?
Answer: Its Potency is 17.8 µM (active).

Question: `CCn1cc(C(=O)O)c(=O)c2ccc(C)nc21` was tested. Which Potency did it give?
Answer: Its Potency is “inactive”.

Question: `O=C1NC(=O)C(c2ccccc2)(c2ccccc2)N1` was tested. Which Potency did it give?
Answer: Its Potency is “inactive”.

Question: For `CCN(CC)CCNC(=O)c1ccc(N)cc1`, which Potency is on record?
Answer: The Potency was “inactive”.

Question: Which Potency does the source give for `COc1cccc(-c2cc(=O)c3ccccc3o2)c1N` here?
Answer: Its Potency is “inactive”.

Question: `CC1(C)CCC2=C(O1)c1ccccc1C(=O)C2=O` was tested. Which Potency did it give?
Answer: The Potency was “inactive”.

Question: Which Potency does the source give for `O=c1cc(-c2ccc(O)cc2)oc2cc(O)cc(O)c12` here?
Answer: Its Potency is “inactive”.

Question: How did the Potency turn out when `CCN1CCC[C@H]1CNC(=O)c1cc(S(N)(=O)=O)ccc1OC` was run?
Answer: The Potency was “inactive”.

Question: For `NC(N)=Nc1nc(CSCC/C(N)=N/S(N)(=O)=O)cs1`, which Potency is on record?
Answer: The Potency was “inactive”.

Question: Which Potency does the source give for `CCCCC1C(=O)N(c2ccccc2)N(c2ccccc2)C1=O` here?
Answer: Its Potency is “inactive”.

Question: How did the Potency turn out when `CC(=O)N[C@@H](CS)C(=O)O` was run?
Answer: Its Potency is “inactive”.

Question: `O=c1c(-c2ccc(O)cc2)coc2cc(O)ccc12` was tested. Which Potency did it give?
Answer: The Potency was “inactive”.

Question: For `NCCS`, which Potency is on record?
Answer: Its Potency is “inactive”.

Question: How did the Potency turn out when `CC(C)OC(=O)C(C)(C)Oc1ccc(C(=O)c2ccc(Cl)cc2)cc1` was run?
Answer: The Potency was “inactive”.

Question: For `C[N+](C)(C)CCCCCC[N+](C)(C)C`, which Potency is on record?
Answer: Its Potency is “inactive”.

Question: Which Potency does the source give for `COc1ccccc1N1CCN(CCCNc2cc(=O)n(C)c(=O)n2C)CC1` here?
Answer: Its Potency is “inactive”.

Question: Which Potency does the source give for `CN(C)CCC(c1ccccc1)c1ccccn1` (centres undefined) here?
Answer: The Potency was “inactive”.

Question: `C[N+](C)(C)CC(=O)O` was tested. Which Potency did it give?
Answer: The Potency was “inactive”.

Question: With `Cc1cccc(C)c1OCC(C)N` (centres undefined) as the molecule, how does the Potency read?
Answer: Its Potency is “inactive”.

Question: How did the Potency turn out when `CC/C(=C(\c1ccccc1)c1ccc(OCCN(C)C)cc1)c1ccccc1` was run?
Answer: The Potency was “inactive”.

Question: With `CC(C)NCC(O)COc1cccc2[nH]ccc12` (centres undefined) as the molecule, how does the Potency read?
Answer: The Potency was “inactive”.

Question: For `COc1ccc(Cc2nccc3cc(OC)c(OC)cc23)cc1OC`, which Potency is on record?
Answer: The Potency was “inactive”.

Question: How did the Potency turn out when `CC(=O)O[C@]1(C(C)=O)CC[C@H]2[C@@H]3C=C(Cl)C4=CC(=O)[C@@H]5C[C@@H]5[C@]4(C)[C@H]3CC[C@@]21C` was run?
Answer: Its Potency is “inactive”.
